Hits are enriched below; roughly 2.7% of the tested compounds scored in any of these assays.
CendR NRP1 mod: alters CendR peptide binding to human NRP-1 | FAM-RPARPAR peptide binding to NRP-1, fluorescence polarization | inhibition, % at 25 µM | 360,000 compounds, 0.85% hits | AID 602438;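 active means inhibition or corrected inhibition above about 18%, plus a signal ratio from 0.5 to 1.5, limit read from the data, passing the limit was not always enough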
Target sequence (O14786 whole entry, looked up): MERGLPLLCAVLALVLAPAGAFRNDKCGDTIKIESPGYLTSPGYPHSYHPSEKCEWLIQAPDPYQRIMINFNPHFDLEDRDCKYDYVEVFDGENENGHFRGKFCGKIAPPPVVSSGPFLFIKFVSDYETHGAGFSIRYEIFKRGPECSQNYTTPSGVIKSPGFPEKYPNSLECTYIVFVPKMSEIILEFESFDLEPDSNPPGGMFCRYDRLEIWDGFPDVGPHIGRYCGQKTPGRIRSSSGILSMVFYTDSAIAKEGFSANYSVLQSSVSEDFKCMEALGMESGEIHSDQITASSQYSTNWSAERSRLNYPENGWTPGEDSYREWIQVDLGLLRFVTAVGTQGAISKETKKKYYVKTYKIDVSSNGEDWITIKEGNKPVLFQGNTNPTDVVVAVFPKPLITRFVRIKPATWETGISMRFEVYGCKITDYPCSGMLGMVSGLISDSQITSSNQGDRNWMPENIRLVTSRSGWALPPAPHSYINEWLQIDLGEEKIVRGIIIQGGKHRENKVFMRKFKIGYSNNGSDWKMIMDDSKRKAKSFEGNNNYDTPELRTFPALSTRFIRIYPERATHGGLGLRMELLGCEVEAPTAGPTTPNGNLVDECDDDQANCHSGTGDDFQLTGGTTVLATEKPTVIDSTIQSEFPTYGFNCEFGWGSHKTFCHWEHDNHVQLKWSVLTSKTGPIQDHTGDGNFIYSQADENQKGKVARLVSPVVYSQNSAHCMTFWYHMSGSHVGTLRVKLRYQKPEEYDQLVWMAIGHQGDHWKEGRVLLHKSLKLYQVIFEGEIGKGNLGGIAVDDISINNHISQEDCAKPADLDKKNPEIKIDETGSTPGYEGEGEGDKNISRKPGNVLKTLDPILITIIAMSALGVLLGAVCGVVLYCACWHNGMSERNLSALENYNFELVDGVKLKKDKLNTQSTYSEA
F508del corr: correctors of CFTR F508del function in bronchial epithelial cells | CFBE cells, YFP halide quenching; stimulated with forskolin plus potentiator P3; % fluorescence drop versus neutral controls | activity (quench increase), % at 7.58 µM | 350,000 compounds, 0.36% hits | AID 720511;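 active means mean added fluorescence quench of at least 8% versus neutral control, with both replicates also reaching 8%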;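 further: cells transiently co-express mutant CFTR-F508del with the halide-sensitive YFP; corrector assay measuring rescue of mutant channel to the surface after 24 h compound exposure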
ATG4B inhibitor: blocks human ATG4B protease cleavage of LC3 substrate; inhibition, % at 8.33 µM; ATG4B cleavage of LC3-PLA2, NBD-HPC fluorescence, 1 h; AID 504462; 340,000 compounds, 0.51% hits; in the data active means inhibition above about 40%
MPTP inh: permeability transition pore inhibition | isolated mouse mitochondria, Ca2+ swelling absorbance, 30 min | inhibition, % at 10 µM | 360,000 compounds, 1.4% hits | AID 602449;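 active means inhibition of 50% or more, scaled per plate between neutral and stimulator controls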;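 further: 0% = DMSO wells given calcium and 100% = 1 mM EGTA wells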
SKN-1 inh: inhibitors of C. elegans SKN-1 | 360,000 compounds, 0.49% hits | AID 624304 | inhibition, % at 21.8 µM | C. elegans VP596 Pgst-4::GFP/RFP ratio, acrylamide-induced, 24 h;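 active means interference check ratio from 0.5 to 1.5 plus GFP to RFP signal ratio inhibition reaching or exceeding a fixed threshold, cut at about 30% in these data, passing the limit was not always enough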
An asterisk follows results filed as active; . = not tested or not shown.

SMILES	CendR NRP1 mod	F508del corr	ATG4B inhibitor	MPTP inh	SKN-1 inh
CC(C)Cc1cc(C(=O)N2N=C(C(F)F)CC2(O)C(F)F)c2ccccc2n1 (stereo not drawn)	-13	.	-12	35	-18
CC(C)c1cn(CC[C@H]2CC[C@@H](NS(=O)(=O)c3ccc(F)cc3)[C@@H](CO)O2)nn1	.	0	.	.	.
CC(=O)Nc1ccc(-c2csc(NCc3ccccc3)n2)cc1	-5	-1	8	0	13
CN(C)CC(=O)N[C@@H]1CC[C@@H](CC(=O)NCc2ccccc2F)O[C@@H]1CO	.	-1	.	.	.
COc1ccc(N2CCN(Cc3nc(N)nc(Nc4ccc(C)c(Cl)c4)n3)CC2)cc1	-2	.	-10	-5	36*
COc1ccccc1N1CCN(C2CCCN(C(=O)Cn3cccn3)C2)CC1 (stereo not drawn)	24*	1	18	-2	4
O=C(CSc1nc(O)c(C2CCCCC2)c(=O)[nH]1)NCC1CCCO1 (stereo not drawn)	2	.	-2	0	31*
C[C@@H]1CCCCO[C@H](CN(C)S(=O)(=O)c2ccc(F)cc2)[C@H](C)CN([C@@H](C)CO)C(=O)c2cc(NS(=O)(=O)c3cccs3)ccc2O1	.	-2	.	.	.
CC(C)CCNC(=O)C(=O)Nc1ccc2c(c1)N(S(=O)(=O)c1cccs1)CCC2	-10	12*	7	-1	0
COc1ccc(NC(=O)N(C)C[C@@H]2Oc3c(NC(=O)c4cnccn4)cccc3C(=O)N([C@@H](C)CO)C[C@@H]2C)cc1	.	-4	.	.	.
CC(C)NC(=O)N(C)C[C@H]1OCCCC[C@@H](C)Oc2ccc(NS(=O)(=O)c3cccs3)cc2C(=O)N([C@H](C)CO)C[C@@H]1C	.	-1	.	.	.
CCc1ccccc1NC(=O)c1ccccc1N1C(=O)C2C3C=CC(C3)C2C1=O (stereo not drawn)	22*	3	-6	2	-4
c1ccc(-c2csc(N3CCSCC3)n2)cc1	-8	-1	1	2	29
CN1CCN(C(=O)C[C@H]2C[C@H]3c4cc(NC(=O)c5cccnc5)ccc4O[C@H]3[C@@H](CO)O2)CC1	.	1	.	.	.
CCN(CC(=O)Nc1ccc(OC)cc1)CC(=O)Nc1cccc(S(=O)(=O)N2CCOCC2)c1	34*	-3	.	1	7
c1cnc2ccc(-c3ccc4ncccc4c3)cc2c1	-6	3	-11	1	74*
CCN(Cc1ccccc1)c1ccc(/C=N/N=C(N)N)cc1	1	9.9*	17	4	0
COc1cccc(CNC(=O)C[C@@H]2CC[C@@H](NC(=O)C3CCC3)[C@H](CO)O2)c1	.	0	.	.	.
Cc1ccc2c(c1)CCCN2C(=O)CCc1nc2ccccc2c(=O)[nH]1	-13	22*	-13	1	4
O=C(COC(=O)c1cc(Cl)ccc1O)NCCC1=CCCCC1	20*	-1	-5	-1	8
C=CCOC(=O)[C@@H]1[C@H]2C(=O)O[C@H](c3ccccc3)[C@H](c3ccccc3)N2[C@H](c2ccc(OCCOC(=O)[C@@H]3C[C@@H]4C(=O)N[C@@H](Cc5ccccc5)C(=O)N4[C@@H]3c3ccc(O)cc3)cc2)[C@@]12C(=O)Nc1ccc(I)cc12	.	-5	.	.	.
C[C@@H]1CN([C@H](C)CO)C(=O)c2cc(N(C)C)ccc2O[C@@H](C)CCCCO[C@@H]1CN(C)C(=O)Nc1cccc2ccccc12	.	1	.	.	.
Cc1c(-c2csc(N)n2)c2ccccc2n1C	12	1	-8	0	37*
CC(C)c1ccc(C(=O)N2CCCC(c3cc(C(=O)Nc4ccc5c(c4)OCO5)no3)C2)cc1 (stereo not drawn)	22*	-2	.	-1	8
C[C@H]1CN([C@@H](C)CO)C(=O)c2cc(-c3ccncc3)cnc2O[C@H]1CN(C)C(=O)Cc1cccnc1	.	0	.	.	.
SMILES	CendR NRP1 mod	F508del corr	ATG4B inhibitor	MPTP inh	SKN-1 inh
CN(C)c1ccc(C(=O)OCc2cc(=O)n3ccsc3n2)cc1	23*	-3	-5	0	-1
Cc1cc(Br)cn2c(Cc3ccsc3)c(-c3ccccc3)nc12	6	-1	.	-1	37*
O=C(CCn1c(=O)c2cccn2c2cccnc21)NCc1cccc(Cl)c1	27*	-3	-3	-2	11
NC(=O)c1ccc(-c2ccc(Br)cc2)o1	-12	.	-12	0	15
Cc1ccccc1NC1=C/C(=N\S(=O)(=O)c2cccs2)c2ccccc2C1=O	4	.	95*	19	16
O=C(CN1CCN(S(=O)(=O)c2ccc(F)c(Cl)c2)CC1)N1CCc2ccccc21	-8	-3	-4	1	-6
Cc1ccc(OCCC(=O)OCC(=O)NCc2ccccc2)cc1	-4	-2	3	-1	-5
CCCC(=O)Nc1ccc2c(c1)C(=O)N(C)[C@@H]1CC[C@@H](CC(=O)OC)O[C@H]1CO2	.	4	.	.	.
O=C(Nc1ccc([N+](=O)[O-])cc1)c1ccccc1F	4	.	3	0	28
C[C@H](CO)N1C[C@H](C)[C@@H](CN(C)S(=O)(=O)c2ccccc2)Oc2ccc(NS(C)(=O)=O)cc2C1=O	.	-1	.	.	.
CCCCCNC(=O)c1ccccc1SC	-10	.	-1	0	35*
COC(=O)c1c(C)c2c(C)cc3ccccn3c-2c1C(=O)OC	35*	.	7	-1	3
COc1ccccc1Oc1ccc(S(=O)(=O)N2CCCC2)cc1	-2	1	13	-2	3
O=C(Nc1ccc2oc(-c3ccccc3)nc2c1)c1cccnc1	3	.	-4	2	39*
COc1ccc(CN(C)C[C@@H]2OCCCC[C@H](C)Oc3ccc(NS(=O)(=O)c4ccc(Cl)cc4)cc3C(=O)N([C@H](C)CO)C[C@@H]2C)cc1	.	2	.	.	.
Cc1nc2ccccc2c(=O)n1/N=C/c1ccccc1Cl	11	1	10	0	38*
CNC(=O)C[C@@H]1CC[C@@H]2[C@@H](COc3ccc(NC(=O)c4cccs4)cc3C(=O)N2C)O1	.	-1	.	.	.
Fc1cccc(CN2[C@@H]3CNC[C@H]2C3c2ccc(-c3cccc(F)c3)cc2)c1 (stereo partly drawn)	.	-5	.	.	.
c1ccc2c(c1)N1CCCN=C1N2CCN1CCCCC1	-9	8.9*	-6	2	8
Cn1c(=O)c2[nH]c(COc3ccccc3)nc2n(C)c1=O	32*	1	-2	0	2
COc1cc2c(c(OC)c1OC)-c1ccc(OC)c(=O)cc1C(NC(C)=O)CC2 (stereo not drawn)	7	1	5	1	19
Cc1ccc(-c2cc(C(F)F)n3ncc(C(=O)N4CCN(c5cccc(C)c5C)CC4)c3n2)cc1	1	.	-5	1	39*
Cc1ccc(CSc2nc3ccccc3c(=O)n2Cc2ccco2)cc1	12	.	0	24	38*
COc1ccc(CNC(=O)C[C@@H]2C=C[C@H](NC(=O)Nc3ccc4c(c3)OCO4)[C@@H](CO)O2)cc1	.	-2	.	.	.
